# In PubChem BioAssay:
# The source made the active and inactive calls.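 The calls were made as follows: active = visually confirmed hit in the image check and inhibition above 20%; inconclusive = visually confirmed hit but inhibition not above 20%; inactive = no visual hit in the image check.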
# Test: inhibitors of E-selectin induction by TNFa, primary screen, imaging, HUVEC, immunofluorescence, MLSMR starter and 10KST1 sets (AID 487);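 as to inhibition: signal is fraction of cell area covered by stained E-selectin grains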;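 as to nuclei count: 100% = median nuclei count of all wells on the same plate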
# Details: HUVEC TNFalpha-induced E-selectin immunofluorescence imaging, at 2 µM; inhibition: stronger effect = higher value; nuclei count: measured here: cell number, toxicity
Structure (SMILES),nuclei count,inhibition
Cc1ccc(-c2nnc(SC(C)C#N)n2N)cc1 (stereo not given),137%,-93.5% (inactive)
CCOc1ccc2[nH]cc(C(=O)N3CCN(CC)CC3)c(=O)c2c1,94.8%,-18.9% (inactive)
Cn1nnnc1SCC(=O)N1CCN(c2ccccc2)CC1,97.6%,-49.9% (inactive)
CC(C)c1nc(N2CCN(C(=O)c3ccco3)CC2)c2c3c(sc2n1)CCCC3,103%,-7.6% (inactive)
CCOc1ccc(OCC)c(NC(=O)CN2CCN(C(=O)c3ccco3)CC2)c1,102%,-77.5% (inactive)
O=C(COC(=O)c1cc(S(=O)(=O)N2CCOCC2)cs1)c1ccccc1,114%,-88.5% (inactive)
Cn1c(=O)c2c(-c3ccncc3)c3c(nc2n(C)c1=O)-c1ccccc1C3=O,136%,-113% (inactive)
Nc1c(N2CCCCC2)c(=O)[nH]c(=O)n1-c1ccccc1,109%,-0.1% (inactive)
CC(=O)Nc1ccc(S(=O)(=O)N2CCN(C(=O)CCC3CCCC3)CC2)cc1,129%,-42.2% (inactive)
COc1cccc(C2CC(c3ccccc3)n3ncnc3N2)c1 (stereo not given),82%,17.4% (inactive)
CCOc1ccc2oc(-c3ccccc3)c(C(=O)N3CCN(CCO)CC3)c2c1,112%,-37.2% (inactive)
Cc1cc(NCCN2CCOCC2)n2nc(C)c(-c3ccccc3)c2n1,110%,-43.4% (inactive)
COCc1cc(C)nc(Nc2ccc(C)cc2C)c1C#N,120%,24.1% (inactive)
COc1ccccc1-c1nnc(SCC(=O)N2CC(C)CC(C)C2)o1 (stereo not given),94.8%,28% (inactive)
CC(=O)c1cc2c(cc1NC(=O)CN1CCN(C(=O)c3ccco3)CC1)OCO2,113%,-58.5% (inactive)
COc1cccc(C2=NOC(C(=O)Nc3cc(C)nn3-c3ccccc3)C2)c1OC (stereo not given),107%,-19.4% (inactive)
O=C(O)C1CCCN1c1ncnc2c1oc1ccccc12 (stereo not given),96.9%,22.9% (inactive)
Cc1ccc(OC(=O)CCC(=O)OCCCC(F)(F)C(F)(F)F)cc1,92.5%,4.5% (inactive)
O=S(=O)(c1cccc(S(=O)(=O)N2CCC(N3CCCCC3)CC2)c1)N1CCOCC1,106%,-3.7% (inactive)
CNc1ccc(C(O)(C(F)(F)F)C(F)(F)F)cc1C(O)(C(F)(F)F)C(F)(F)F,92.8%,3.3% (inactive)

Structure (SMILES),nuclei count,inhibition
Cc1cc(C)n2nc(SCc3nc4ccccc4[nH]3)nc2n1,117%,-21.3% (inactive)
Cc1cccc(C(=O)N(C)c2nnc(-c3ccncc3)s2)c1,102%,34.2% (inactive)
CCOC(=O)c1c(C)n(C)c2c(C)cc(O)c(OC(C)=O)c12,109%,-12.4% (inactive)
C=CCOC(=O)C1=C(C)NC(=O)NC1c1cn(-c2ccccc2)nc1-c1cccs1 (stereo not given),110%,-7.6% (inactive)
CCOc1ccccc1NC(=O)C1CCCN(S(=O)(=O)c2cccc3cccnc23)C1 (stereo not given),101%,-55.7% (inactive)
CCOc1ccccc1Nc1nnc(SCC(=O)N2CCCC2)s1,100%,-65.3% (inactive)
COC(=O)/C=c1\sc2ncnn2c1=O,107%,-34.9% (inactive)
CN(C)CCNc1oc(-c2ccccc2F)nc1C#N,116%,-40% (inactive)
O=C(C1CCN(c2nnc(-n3cccc3)s2)CC1)N1CCN(Cc2ccc3c(c2)OCO3)CC1,113%,-56.3% (inactive)
COc1ccccc1NC(=O)C1(C)Cc2ccccc2C(=O)O1 (stereo not given),106%,46.9% (inactive)
O=C(Cn1cnc2c(cnn2-c2ccc(F)cc2)c1=O)N1CCN(c2ccccc2)CC1,108%,-79.8% (inactive)
Cc1ccnc(N2CCN(C(=O)CSc3nc4ccccc4nc3N3CCCCC3)CC2)c1,100%,-13.7% (inactive)
Cc1cccc(C)c1NC(=O)c1cc(S(=O)(=O)N2CCOCC2)ccc1F,80.9%,-213% (inactive)
Cc1cc2ccccc2n1CCNC(=O)C1CC1,120%,-35% (inactive)
COc1ccc(C)cc1NC(=O)CCN1CCCC1,109%,6.5% (inactive)
COCCn1nnnc1C(c1ccc(OC)cc1)N1CCN(c2ccccc2F)CC1 (stereo not given),104%,-30.1% (inactive)
CCOc1ccc(NC(=O)CCN2CCN(c3ccccc3)CC2)cc1,105%,-44.6% (inactive)
CC(C)Cc1n[nH]c(=O)[nH]1,120%,-36.3% (inactive)
CC(=O)C1=C(O)C(=O)N(C2CCCCC2)C1c1ccccc1 (stereo not given),176%,-95.4% (inactive)
Cc1nn(-c2ccccc2)c2c1C(O)n1c(nc3ccccc31)S2 (stereo not given),100%,-10.2% (inactive)
